The values below come from PubChem BioAssay (NCI).

The panel holds about 79,000 compounds, 15% with a hit somewhere; the sample as a whole holds those more often. Values without a mark were called inactive. Activity calls are given as the source filed them. Cut-off read from the data, not from the text of the source: active = growth inhibition above about 70%; inactive = the rest. Where a SMILES comes first, the peptide text is derived from it. [ ]: non-standard residue; d: D form. The star is where a group is joined. ONb = O=[N+]([O-])c1ccc(CO*)cc1; AllylGly = C=CC[CH](N)C(=O)O; Boc = CC(C)(C)OC(=O)*

Test [1] can be described thus: NCI Yeast Anticancer Drug Screen. Data for the rad50 strain (AID 155).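 Note: 0% = growth of vehicle-only cultures of the same strain.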 Particulars: S. cerevisiae rad50 strain growth inhibition; at 50.0 µM; hits give high values. The essentials: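 Relative growth inhibition (compound vs vehicle) was measured in yeast with a defined repair-gene alteration.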
Test [2] is described as follows: NCI Yeast Anticancer Drug Screen. Data for the mec2-1 strain (AID 157). Particulars: S. cerevisiae mec2-1 strain, at 50.0 µM, hits give high values. The essentials:
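Vehicle-treated cultures served as reference for growth inhibition of compound-exposed mec2-1 yeast.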

Test [3] in a line: NCI Yeast Anticancer Drug Screen. Data for the sgs1 mgt1 strain (AID 161).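 Note: 0% = growth of cultures given vehicle only.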 Particulars: S. cerevisiae sgs1 mgt1 strain, at 50.0 µM, hits give high values. The essentials:
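Test agents were incubated with a DNA-repair-mutant yeast strain. Growth was then read and compared against vehicle-treated controls.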

Test [4] can be described thus: NCI Yeast Anticancer Drug Screen. Data for the cln2 rad14 strain (AID 165).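 Note: 0% = growth equal to vehicle treated cultures.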 The note with it: S. cerevisiae cln2 rad14 strain, at 50.0 µM, hits give high values. In a few lines: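 Each compound was tested on cln2 rad14 yeast. Inhibition of growth was calculated against vehicle-exposed controls.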
Test [5] in a line: NCI Yeast Anticancer Drug Screen. Data for the bub3 strain (AID 167). The note with it: S. cerevisiae bub3 mutant strain, at 50.0 µM, hits give high values. In a few lines: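 Screening used yeast with an engineered genetic alteration affecting cell cycle control. Compound-exposed cultures were compared with vehicle cultures, and reduced growth was taken as inhibition.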
A short description of test [6]: NCI Yeast Anticancer Drug Screen. Data for the mlh1 rad18 strain (AID 175). The note with it: S. cerevisiae mlh1 rad18 strain growth inhibition; at 50.0 µM; hits give high values. The essentials: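 Vehicle-treated cultures served as the reference for growth inhibition in a yeast strain carrying DNA damage repair alterations exposed to each compound.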

In the case of `[O-][N+](CCO)(CCO)Cc1ccccc1`, the growth inhibition in test [1] is 14.1%; in test [2], 1.05%; in test [3] it was 19.8%; in test [4], 6.2%; in test [5], 9.65%; in test [6], 26.6%.
Take `COc1ccc(NC(=O)/C(Cc2nc3ccccc3[nH]c2=O)=N\O)c(OC)c1`: the growth inhibition in test [1] is -1.85%; in test [2], -9.4%; in test [3], -5.1%; in test [4], 0.7%; in test [5] it was -4.85%; in test [6] it was -13.7%.
With `COc1cc2c(cc1OC)C(=O)C1(C2)[C@H](c2ccccc2)C2C(=O)c3cc(OC)c(OC)cc3C2[C@H]1c1ccccc1` (stereo partly specified), the growth inhibition in test [1] is -2.5%; in test [2] it was 3.25%; in test [3] it was 29.9%; in test [4], 17.6%; in test [5], 46%; in test [6], 23.1%.
With `C(=C\c1ccc2ccccc2c1)/c1ccc2ccccc2c1`, the growth inhibition in test [1] was 6.75%; in test [2] it was 25.6%; in test [3], 16.6%; in test [4] it was 63.5%; in test [5] it was 6.85%; in test [6], 31.4%.
For the molecule `CN(C)c1ccc(C(=O)CCCN2CCC(O)(c3ccc(Cl)cc3)CC2)cc1`, the growth inhibition was 37.4% in test [1]; 14.8% in test [2]; 36.6% in test [3]; 6.4% in test [4]; 18.1% in test [5]; 21.9% in test [6].
For the molecule `CC(NNC(=O)c1ccncc1)c1ccc(Cl)cc1Cl` (stereo unspecified), the growth inhibition is -19.9% in test [1]; 9.15% in test [2]; -21.6% in test [3]; 22.6% in test [4]; 13.8% in test [5]; -16.1% in test [6].
`Cc1c(O)c([N+](=O)[O-])cc2c1OCOC2`: the growth inhibition in test [1] was 3.8%; in test [2] it was 11.6%; in test [3], -3.15%; in test [4], -9.4%; in test [5], -17.5%; in test [6], 0%.
Consider `O=CN1CCN(C=S)CC1`, for which the growth inhibition in test [1] was -14%; in test [2], -10.2%; in test [3], -9.9%; in test [4], 3.75%; in test [5] it was 2.6%; in test [6] it was -15.4%.
Regarding `O=[N+]([O-])c1cc2no[n+]([O-])c2cc1N1CCOCC1`, the growth inhibition was 98.8% (active) in test [1]; 99.3% (active) in test [2]; 99.2% (active) in test [3]; 98.4% (active) in test [4]; 99% (active) in test [5]; 99.2% (active) in test [6].
In the case of `Cc1ccc(S(=O)(=O)OCC(c2ccc(Cl)cc2)c2ccccc2Cl)cc1` (stereo unspecified), the growth inhibition in test [1] was 14.6%; in test [2], 1.9%; in test [3], 3.6%; in test [4] it was 11.4%; in test [5], -1.15%; in test [6], 1.85%.
For `CCOC(=O)/C(=C\OC(=O)c1ccccc1)NC(=O)Cc1ccccc1`, the growth inhibition in test [1] is -1.9%; in test [2] it was 25.6%; in test [3] it was 22%; in test [4], -98.8%; in test [5], 37.2%; in test [6], 23.4%.
Take `Cc1ccc(NC(=O)C2C(=O)N(c3ccc(C)c(C)c3)C(=O)C2N=N)cc1C` (stereo unspecified): the growth inhibition was 7.9% in test [1]; 34.8% in test [2]; 26.6% in test [3]; -41.8% in test [4]; 0.35% in test [5]; 44.9% in test [6].
In the case of `c1ccc2c(c1)oc1ccc3nsnc3c12`, the growth inhibition was 7.25% in test [1]; -7.45% in test [2]; 13.8% in test [3]; -1.45% in test [4]; 20.1% in test [5]; -10.3% in test [6].
For the molecule `CC1(C)CCc2c(cc3c(c2O)CCC(C)(C)O3)O1`, the growth inhibition in test [1] is 4.6%; in test [2], 7.6%; in test [3], -10.7%; in test [4], 12.9%; in test [5], 9.05%; in test [6] it was 8.45%.
With `C=CCC(NC(=O)OC(C)(C)C)C(=O)NC(CCC(=O)OCc1ccc([N+](=O)[O-])cc1)C(N)=O` (stereo unspecified) (Boc-[AllylGly]-Glu(ONb)-NH2; configuration not given here), the growth inhibition is -7.75% in test [1]; -36.7% in test [2]; -20.1% in test [3]; 9.25% in test [4]; -2.35% in test [5]; -9.2% in test [6].
Regarding `Cc1ccc(-n2c(C)nc3c(c(C)c(C)n3-c3ccccc3)c2=N)cc1`, the growth inhibition in test [1] is 4.1%; in test [2], -0.75%; in test [3], 4.75%; in test [4] it was -19%; in test [5], 15.4%; in test [6], 6.65%.
Consider `O=S1Cc2nc3ccccc3n2C1c1c(F)cccc1F` (stereo unspecified), for which the growth inhibition in test [1] was 1.25%; in test [2], -6.1%; in test [3], -4%; in test [4], 21.6%; in test [5], 3.6%; in test [6], -18.8%.
Take `Cc1cc(N)c(C)c2ccncc12`: the growth inhibition in test [1] is -11.4%; in test [2], 0%; in test [3], -11.5%; in test [4] it was -15.2%; in test [5], 24.2%; in test [6] it was 2.75%.
With `Nc1n[nH]c(CCCCc2nc(N)n[nH]2)n1`, the growth inhibition is -23.2% in test [1]; -24.4% in test [2]; -2.55% in test [3]; -39.8% in test [4]; -4.25% in test [5]; -1.9% in test [6].
Take `CC1=NS(=O)(=O)c2ccccc2N1`: the growth inhibition is 0.3% in test [1]; -4.4% in test [2]; 4.75% in test [3]; 15.9% in test [4]; 4.45% in test [5]; 10.2% in test [6].
Regarding `O=[N+]([O-])c1ccc(S(=O)(=O)N/N=C/c2cccc([N+](=O)[O-])c2)cc1`, the growth inhibition is -8.15% in test [1]; -13.2% in test [2]; 1.1% in test [3]; -15% in test [4]; 0.35% in test [5]; -12.1% in test [6].
